Test results from PubChem BioAssay (Tox21).
Inconclusive results are not listed. The source made the active and inactive calls. Unless noted, calls come from the whole dose curve.

Assays:
[1] = Nuclear factor erythroid 2-related factor 2/antioxidant responsive element (Nrf2/ARE) small molecule agonists: qHTS cell viability counter screen in human keratinocytes (AID 1919968; active = well fitted curve in the direction sought with a large enough effect in the repeat runs; an effect the other way counts as inactive or inconclusive; note: nearly all actives have a fitted effect of over 55% in size)
Method in brief: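 In human HaCaT keratinocytes stably expressing an ARE-driven luciferase, compound exposure lasted 23 h at 37 C under 5% CO2. Viable cells are quantified with a protease-based fluorogenic reagent (CellTiter-Fluor) read 1 h after addition.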

[2] = Nuclear factor erythroid 2-related factor 2/antioxidant responsive element (Nrf2/ARE) small molecule agonists: luciferase reporter gene qHTS assay in human keratinocytes (AID 1919969); note: nearly all actives have a fitted effect of over 35% in size; note: potency is the fitted concentration of half-maximal effect
[3] = biological target: Gonadotropin-releasing hormone receptor (Homo sapiens) (UniProt P30968); assay: Human gonadotropin-releasing hormone receptor (GnRHR) small molecule agonists, calcium flux assay in GnRHR-HEK293 cells (AID 1920063); note: nearly all actives have a fitted effect of over 35% in size
Method in brief: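 Intracellular calcium rise is the read-out: engineered human GnRHR HEK293 cells, dye-loaded, are exposed to DMSO-dissolved compounds and fluorescence at Ex/Em 480/540 is tracked for 3 min.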

[4] = biological target: KiSS-1 receptor (Homo sapiens) (UniProt Q969F8); assay: Human kisspeptin (KISS1R) small molecule agonists, calcium flux assay in KISS1R-HEK293 cells (AID 1920064; active = well fitted curve in the direction sought with a large enough effect in the repeat runs; an effect the other way counts as inactive or inconclusive)
Method in brief: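 Concentration-response testing used 15 concentrations in triplicate on human KISS1R-expressing HEK293 cells. Calcium-dependent fluorescence (Ex/Em 480/540) was followed kinetically for 3 min after compound transfer.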

[5] = G protein-coupled receptor (GPCR) small molecule agonists, calcium flux assay: HEK293 wild type cell line counter screen (AID 1920065)
Method in brief: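 Fluorescence intensity signals activation. After overnight (18 h) culture and a 1 h calcium dye load at 37 C, compounds are added by pin tool and the plate read at 480/540 nm for 3 min in 1 s steps.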

[6] = p53 small molecule agonists, cell-based qHTS assay with human liver microsomes (AID 1963577); note: potency is the fitted concentration of half-maximal effect
Method in brief: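 Cells carrying a p53-responsive bla reporter were rested 5 h (37 C, 5% CO2) before compound transfer. Human liver microsomes plus NADPH, 0.5 mg/mL final apiece, supplied metabolism during the 16 h 37 C exposure.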

[7] = p53 small molecule agonists, cell-based qHTS assay with human liver microsomes: qHTS cell viability counter screen (AID 1963579); note: nearly all actives have a fitted effect of over 45% in size
Method in brief: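 Seed p53RE-bla cells at 4,000 per well; incubate 5 h at 37 C; add compound, human liver microsomes and NADPH; incubate 16 h at 37 C; add CellTiter-Glo; after 30 min at room temperature, read luminescence.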

[8] = p53 small molecule agonists, cell-based qHTS assay with rat liver microsomes: qHTS cell viability counter screen (AID 1963580); note: nearly all actives have a fitted effect of over 45% in size
Method in brief: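 Luminescent ATP readout (CellTiter-Glo, 30 min at room temperature) reports viability of p53RE-bla HCT-116 cells after 16 h at 37 C with test compounds under metabolic activation by rat liver microsomes and NADPH at 0.5 mg/mL final each.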

[9] = p53 small molecule agonists, cell-based qHTS assay: qHTS cell viability counter screen (AID 1963581); note: nearly all actives have a fitted effect of over 45% in size
Method in brief: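 Luminescence from CellTiter-Glo, reflecting ATP content, serves as the cytotoxicity measure; it is taken after the 2 h reporter substrate step in HCT-116 p53RE-bla cells dosed for 16 h at 37 C.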

[10] = biological target: 5-hydroxytryptamine receptor 2A (Homo sapiens) (UniProt P28223); assay: 5-hydroxytryptamine receptor 2A (HTR2A) small molecule antagonists, cell-based qHTS assay (AID 1963586); note: nearly all actives have a fitted effect of over 45% in size
Method in brief: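 CHO cells stably expressing human HTR2A were plated for 18 h at 37 C, then loaded with calcium dye for 1 h. Compounds were preincubated 5 min at room temperature before DOI (4 nM solution) was added. Kinetic fluorescence was read for 3 min.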

[11] = biological target: 5-hydroxytryptamine receptor 2A (Homo sapiens) (UniProt P28223); assay: 5-hydroxytryptamine receptor 2A (HTR2A) small molecule agonists, cell-based qHTS assay (AID 1963587); note: nearly all actives have a fitted effect of over 30% in size
Method in brief: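 HTR2A-CHO cells, plated 18 h at 37 C/5% CO2, dye-loaded 1 h at 37 C; compounds in DMSO added by pin tool (agonist mode). Intracellular calcium flux read as kinetic fluorescence on FDSS over 2 min at 1 s intervals.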

[12] = biological target: Muscarinic acetylcholine receptor M1 (Homo sapiens) (UniProt P11229); assay: Cholinergic receptor muscarinic 1 (CHRM1) small molecule antagonists, cell-based qHTS assay (AID 1963588); note: nearly all actives have a fitted effect of over 40% in size
Method in brief: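 Compounds were tested at 15 concentrations in three independent runs. Dye-loaded CHRM1-CHO cells were exposed 5 min at room temperature before stimulation by acetylcholine added at 50nM. Intracellular calcium was read kinetically on FDSS for 3 min.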

[13] = biological target: Muscarinic acetylcholine receptor M1 (Homo sapiens) (UniProt P11229); assay: Cholinergic receptor muscarinic 1 (CHRM1) small molecule agonists, cell-based qHTS assay (AID 1963589); note: nearly all actives have a fitted effect of over 35% in size
Method in brief: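 Fluorescent calcium dye reports M1 activation in stably transfected CHO cells. Compounds, 15 concentrations, added after 1 h dye loading at 37 C; kinetic reading at 1 sec intervals.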

[14] = cAMP Responsive Elements (CRE) small molecule antagonists, cell-based qHTS assay (AID 1963591; active = well fitted inhibition curve with a large enough effect in the signal ratio in the repeat runs, not every such curve was filed as active; the % refers to the signal ratio)
Method in brief: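 Stimulation used NKH477 at a final 0.25 uM for 3 h in compound-treated CRE-bla HEK293T cells, seeded 18 h beforehand. Reporter activity was measured with LiveBLAzer B/G FRET substrate after 2 h at room temperature.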

[15] = biological target: Beta-2 adrenergic receptor (Homo sapiens) (UniProt P07550); assay: Adrenergic beta2 receptor (ADRB2) small molecule antagonists, cell-based qHTS assay (AID 1963592); note: series mostly up to about 92 µM; nearly all actives have a fitted effect of over 50% in size
Method in brief: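 Assay format: CHO-ADRB2 cells, 18-20hr seeding at 37C/5% CO2, then compound plus 1nM isoproterenol agonist mix for 0.5hr RT. Homogeneous time-resolved fluorescence cAMP detection after 1hr, expressed as 665/615 nm ratio.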

[16] = biological target: D(2) dopamine receptor (Homo sapiens) (UniProt P14416); assay: Dopamine D2 receptor (DRD2) small molecule agonists, cell-based qHTS assay (AID 1963594); note: nearly all actives have a fitted effect of over 35% in size; note: potency is the fitted concentration of half-maximal effect
Method in brief: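 HEK293 cells stably expressing DRD2 were cultured 24 h at 37 C, then given Ro20-1724 (0.1 mM final) and compounds for 10 min at room temperature. NKH477 (200nM) was then added for 30 min. cAMP was read by HTRF.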

[17] = biological target: D(2) dopamine receptor (Homo sapiens) (UniProt P14416); assay: Dopamine D2 receptor (DRD2) small molecule antagonists, cell-based qHTS assay (AID 1963595; active = well fitted inhibition curve with a large enough effect in the signal ratio in the repeat runs, with a control signal flat; the % refers to the signal ratio)
Method in brief: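 Antagonist mode in DRD2-HEK293 cells: after compound addition with 0.1 mM Ro20-1724, cells received quinpirole (12 nM) and NKH477 (200 nM) for 30 min at room temperature; HTRF cAMP read after 1 h detection.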

[18] = p53 small molecule agonists, cell-based qHTS assay (AID 1963582; active = well fitted activation curve with a large enough effect in the signal ratio in the repeat runs, not every such curve was filed as active; the % refers to the signal ratio)
Method in brief: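 After plating, p53RE-bla cells sat 5 h in the incubator; compounds or DMSO vehicle were pinned in; a 16 h incubation at 37 C followed; FRET substrate was added and, 2 h later at RT, fluorescence was measured.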

[19] = cAMP Responsive Elements (CRE) small molecule agonists, cell-based qHTS assay (AID 1963590)
Method in brief: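 Compound exposure lasted 3 h at 37 C/5% CO2 in CRE-bla HEK 293T cells grown in assay medium with 10% dialyzed FBS and 25 mM HEPES. Reporter signal came from LiveBLAzer B/G FRET substrate, 2 h, room temperature.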

[20] = p53 small molecule agonists, cell-based qHTS assay with rat liver microsomes (AID 1963578)
Method in brief: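 Fluorescence from a beta-lactamase reporter under a p53 response element was measured after cells had been incubated 16 h at 37 C with test compound and rat liver microsomes plus NADPH (0.5 mg/mL final each).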

Measured: Potency

Beta-2 adrenergic receptor (Homo sapiens), sequence (P07550 whole entry, looked up): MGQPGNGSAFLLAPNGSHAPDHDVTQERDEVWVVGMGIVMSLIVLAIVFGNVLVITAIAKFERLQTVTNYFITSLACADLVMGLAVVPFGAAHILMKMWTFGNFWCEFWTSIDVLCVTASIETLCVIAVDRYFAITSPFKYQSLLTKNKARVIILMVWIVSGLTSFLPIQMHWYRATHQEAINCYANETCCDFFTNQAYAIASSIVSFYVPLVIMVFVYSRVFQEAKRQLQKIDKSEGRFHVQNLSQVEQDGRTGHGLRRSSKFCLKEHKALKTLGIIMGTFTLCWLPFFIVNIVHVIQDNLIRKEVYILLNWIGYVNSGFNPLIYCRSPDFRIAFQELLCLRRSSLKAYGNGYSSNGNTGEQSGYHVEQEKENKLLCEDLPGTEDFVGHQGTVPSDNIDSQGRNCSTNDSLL
D(2) dopamine receptor (Homo sapiens), sequence (P14416 whole entry, looked up): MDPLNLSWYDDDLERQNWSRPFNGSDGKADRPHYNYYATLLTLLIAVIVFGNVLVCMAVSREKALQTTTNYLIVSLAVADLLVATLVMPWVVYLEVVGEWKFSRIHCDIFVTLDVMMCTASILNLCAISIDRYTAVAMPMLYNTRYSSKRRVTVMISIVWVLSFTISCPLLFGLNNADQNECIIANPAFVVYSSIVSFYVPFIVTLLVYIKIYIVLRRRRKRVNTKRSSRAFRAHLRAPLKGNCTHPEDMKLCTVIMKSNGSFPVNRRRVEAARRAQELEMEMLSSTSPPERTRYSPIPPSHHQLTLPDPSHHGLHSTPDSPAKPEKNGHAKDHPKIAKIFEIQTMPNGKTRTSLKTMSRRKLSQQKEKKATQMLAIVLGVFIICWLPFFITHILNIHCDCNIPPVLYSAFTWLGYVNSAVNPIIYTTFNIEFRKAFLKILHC
Muscarinic acetylcholine receptor M1 (Homo sapiens), sequence (P11229 whole entry, looked up): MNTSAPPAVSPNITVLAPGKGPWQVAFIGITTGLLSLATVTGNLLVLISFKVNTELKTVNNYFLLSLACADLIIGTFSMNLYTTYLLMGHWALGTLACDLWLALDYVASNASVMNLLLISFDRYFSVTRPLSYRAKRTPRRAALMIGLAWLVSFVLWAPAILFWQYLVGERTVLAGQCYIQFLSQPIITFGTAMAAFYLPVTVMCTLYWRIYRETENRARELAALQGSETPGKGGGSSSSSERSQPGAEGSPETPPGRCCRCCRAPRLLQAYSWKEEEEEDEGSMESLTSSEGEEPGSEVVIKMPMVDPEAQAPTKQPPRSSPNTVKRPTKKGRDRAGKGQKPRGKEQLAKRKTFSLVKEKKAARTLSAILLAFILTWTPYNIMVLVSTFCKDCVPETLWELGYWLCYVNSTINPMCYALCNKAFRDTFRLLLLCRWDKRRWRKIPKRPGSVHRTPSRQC
Gonadotropin-releasing hormone receptor (Homo sapiens), sequence (P30968 whole entry, looked up): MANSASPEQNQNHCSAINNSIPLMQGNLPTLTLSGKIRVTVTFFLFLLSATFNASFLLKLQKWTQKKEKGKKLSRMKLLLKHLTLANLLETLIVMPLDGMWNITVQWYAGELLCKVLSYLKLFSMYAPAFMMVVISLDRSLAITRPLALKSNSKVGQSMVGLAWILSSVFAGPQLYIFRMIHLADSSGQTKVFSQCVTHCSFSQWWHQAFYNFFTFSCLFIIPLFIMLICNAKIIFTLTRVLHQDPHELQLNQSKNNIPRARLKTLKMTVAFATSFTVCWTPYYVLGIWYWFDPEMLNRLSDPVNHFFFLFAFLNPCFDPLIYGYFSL
5-hydroxytryptamine receptor 2A (Homo sapiens), sequence (P28223 whole entry, looked up): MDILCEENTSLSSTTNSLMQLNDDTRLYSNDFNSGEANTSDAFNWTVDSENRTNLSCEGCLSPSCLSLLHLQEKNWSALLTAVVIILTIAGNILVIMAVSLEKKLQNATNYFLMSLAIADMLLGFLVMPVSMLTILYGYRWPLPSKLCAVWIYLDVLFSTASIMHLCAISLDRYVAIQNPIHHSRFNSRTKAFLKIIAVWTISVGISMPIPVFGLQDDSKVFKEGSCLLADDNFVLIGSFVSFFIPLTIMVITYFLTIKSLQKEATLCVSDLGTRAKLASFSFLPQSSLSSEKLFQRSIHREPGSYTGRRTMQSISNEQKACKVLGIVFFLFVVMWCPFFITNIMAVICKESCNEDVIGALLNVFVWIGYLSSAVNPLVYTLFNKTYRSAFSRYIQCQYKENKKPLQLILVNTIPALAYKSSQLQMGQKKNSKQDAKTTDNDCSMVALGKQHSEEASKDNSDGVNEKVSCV
KiSS-1 receptor (Homo sapiens), sequence (Q969F8 whole entry, looked up): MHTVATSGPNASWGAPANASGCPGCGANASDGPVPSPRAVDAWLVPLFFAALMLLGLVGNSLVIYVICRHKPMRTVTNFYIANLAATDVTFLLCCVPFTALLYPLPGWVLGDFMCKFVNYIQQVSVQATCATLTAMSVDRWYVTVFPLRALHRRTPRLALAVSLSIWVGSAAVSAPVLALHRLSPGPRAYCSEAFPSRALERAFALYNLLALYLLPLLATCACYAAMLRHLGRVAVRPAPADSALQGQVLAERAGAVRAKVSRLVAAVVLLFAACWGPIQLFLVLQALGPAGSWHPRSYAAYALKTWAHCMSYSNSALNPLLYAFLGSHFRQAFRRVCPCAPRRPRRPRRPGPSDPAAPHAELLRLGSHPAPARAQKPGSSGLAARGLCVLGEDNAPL

CCCCCCCC(=O)Cl
active: [16] 0.0017 µM
not listed: [18] | [19] | [20]
inactive: all other assays above

OC(c1ccc(F)cc1)(c1cncnc1)c1ccccc1Cl (stereo not drawn)
not listed: [9] | [20]
inactive: all other assays above

COP(N)(=S)Oc1ccccc1C(=O)OC(C)C (stereo not drawn)
active: [6] 18.2 µM
not listed: [9] | [12] | [14] | [19] | [20]
inactive: all other assays above

COP(=O)(OC)O/C(=C\Cl)c1cc(Cl)c(Cl)cc1Cl
active: [2] 68.6 µM | [6] 40.8 µM
not listed: [14] | [20]
inactive: all other assays above

CCCSC(=O)N(CCC)CCC
not listed: [10] | [20]
inactive: all other assays above

CC(C)(C#N)C(C)(C)C#N
not listed: [12] | [18] | [20]
inactive: all other assays above

C#C[C@]1(O)C=C[C@H]2[C@@H]3CCC4=CC(=O)CC[C@@H]4[C@H]3CC[C@@]21CC
not listed: [6] | [11] | [13] | [14] | [19]
inactive: all other assays above
